# CYP2C9 activ: CYP2C9 (human) activation; P11712; recombinant CYP2C9, luciferin-H conversion, luminescence; hits give high values; factor 1 = untreated enzyme, 0 = blocked; activation factor at 5 µM; hit rate 1.4% among 96,000; AID 1024;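 active = activation factor of 2 or more for CYP2C9 at a 5 µM dose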;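 note: 0 = sulfaphenazole-blocked wells and 1 = vehicle-only wells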
# CYP2C19 inh: blocks human cytochrome P450 2C19 | CYP2C19 Supersomes, luciferin-H EGE luminescence, 30 min | P33261 | hit rate 21% among 96,000 | inhibition, % at 5 µM;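 active = CYP2C19 inhibition above a set limit at 5 µM in the primary screen, cut at about 50% in these data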;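 note: plate controls were negative control wells for no effect and 2.5 mM tranylcypromine positive control for full effect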
# CYP2C9 inh: inhibitors of human CYP2C9 | P11712 | CYP2C9 Supersomes, luciferin-H conversion, luminescence | inhibition, % at 5 µM | hit rate 20% among 96,000;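 active = blocking of liver enzyme CYP2C9 beyond about 50% at 5 µM, limit read from the data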
# PLAP activator: activators of human placental alkaline phosphatase. P05187. purified PLAP enzyme, luminescent substrate read-out; hits give high values. activation fold at 20 µM. hit rate 1.2% among 96,000. AID 696; in the data active = activation fold above about 2
# Target sequence (P05187 whole entry, looked up): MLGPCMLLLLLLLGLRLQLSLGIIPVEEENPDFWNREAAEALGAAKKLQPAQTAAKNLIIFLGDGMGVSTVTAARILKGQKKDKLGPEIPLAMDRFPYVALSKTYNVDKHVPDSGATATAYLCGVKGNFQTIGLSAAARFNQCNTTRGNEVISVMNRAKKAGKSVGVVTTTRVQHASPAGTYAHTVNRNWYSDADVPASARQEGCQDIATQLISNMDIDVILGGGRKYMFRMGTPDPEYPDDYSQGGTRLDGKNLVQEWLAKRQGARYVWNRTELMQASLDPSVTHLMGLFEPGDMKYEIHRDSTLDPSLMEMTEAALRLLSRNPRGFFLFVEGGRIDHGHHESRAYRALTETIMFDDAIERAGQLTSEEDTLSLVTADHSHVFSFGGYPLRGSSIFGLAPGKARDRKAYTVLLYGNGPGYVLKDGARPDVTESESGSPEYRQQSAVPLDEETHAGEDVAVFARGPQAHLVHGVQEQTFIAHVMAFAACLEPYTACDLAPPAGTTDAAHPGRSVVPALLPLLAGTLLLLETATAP
# CYP2C19 act: cytochrome P450 2C19 (human) activation | P33261 | recombinant CYP2C19, luciferin-H EGE luminescence; hits give high values; 0 = fully inhibited enzyme, 1 = untreated enzyme | activation factor at 5 µM | 96,000 tested, under 10 active;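 active = activation factor of at least 2 at 5 µM in the primary screen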;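 note: 0 = wells with 2.5 mM tranylcypromine and 1 = vehicle-only wells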
# Active calls of the source: *. This is a sample that favours compounds with a hit; in the whole collection about 31% have one here.
SMILES,CYP2C9 activ,CYP2C19 inh,CYP2C9 inh,PLAP activator,CYP2C19 act
O=C(OCc1ccc(Cl)cc1Cl)c1cccnc1Cl,1,74*,-1,1.2,0.3
O=C(CSc1nc2ccccc2[nH]1)Nc1ccc(F)c(F)c1,0.3,56*,66*,1.2,0.4
CC(C)C(C(=O)NCC1CCCO1)N(Cc1ccco1)C(=O)CNS(=O)(=O)c1ccccc1 (stereo not given),0.9,24,15,1.5,0.8
O=C(O)CCCC(=O)NCCc1ccncc1,1,-1,0,0.9,1
C/C(=N\Nc1nc2c(s1)CCCC2)c1ccc(Cl)cc1,0.8,17,18,1.4,0.8
Cc1nnc(NC(=O)C(C)Oc2ccc3c(C)cc(=O)oc3c2)s1 (stereo not given),0.1,12,94*,1.4,0.9
CC1CCc2ccc(F)cc2N1S(=O)(=O)c1cccs1 (stereo not given),0.6,62*,40,0.9,0.4
COc1cc(NC(=O)CCN2CCN(c3ccccc3F)CC2)cc(OC)c1,0.4,34,63*,1.4,0.7
COc1cccc(C(=O)CN(C(=O)c2ccc(Cl)c(Cl)c2)N2C(=O)C3CCCCC3C2=O)c1 (stereo not given),0.9,9,9,1.2,0.9
COCc1cc(Sc2ccc(Br)cc2)nc(-c2ccccc2)n1,0.6,3,40,1,1
O=C(NC1=NCCS1)c1cccc(S(=O)(=O)N2CCCCC2)c1,0.9,45,6,1.2,0.5
COc1cc(OC)c(OC)cc1CNCCNC(=O)c1nonc1N,1,20,-3,1,0.8
CC1(C)Cc2c(sc3nc4n(c(=O)c23)CCC4)CO1,1.1,-4,-7,1,1
COc1ccccc1NC(=O)C(CC=C(Cl)Cl)C(C)=O (stereo not given),0.9,37,11,1,0.6
CCOc1cc(CNc2cccc3ccccc23)cc(Br)c1OCC(=O)NC(C)(C)C,0.3,65*,70*,1.4,0.3
Cc1ccc(C(=O)OCC(=O)Nc2ccccc2C(F)(F)F)cc1S(=O)(=O)N1CCOCC1,0.7,18,32,0.9,0.8
COc1cc(OC)c(C2=NOC(C(=O)N3CCc4ccccc4C3)C2)cc1Cl (stereo not given),2.1*,59*,-113,1.8,0.4
COc1ccc(NC(=O)c2c(Cl)n(C)c3ccccc23)cc1,2.3*,13,-126,1,0.9
COc1ccccc1-n1cnnc1SCC(=O)c1ccc[nH]1,0.6,59*,41,0.9,0.4
Cc1ccc(CSc2nc3ncccc3[nH]2)cc1,0.4,76*,56*,1.3,0.2
Cc1cc(C)n2nc(SCc3ncc(-c4ccccc4)o3)nc2n1,0.8,86*,19,1.6,0.1
CCCC(=O)NC(=S)Nc1ccc(NC(=O)c2cccs2)cc1,0.2,52*,85*,0.9,0.5
COc1ccc(OC)c(NC(=O)COc2ccc(S(=O)(=O)NC(C)C)cc2)c1,0.6,46,44,0.8,0.5
O=c1n(Cc2ccccc2)c2cc(Cl)cnc2n1Cc1ccccc1,0.9,23,9,1,0.8
CC1=CC(=O)C=CC1(C)C(Cl)Cl (stereo not given),1.1,-18,-12,1.1,1.2
SMILES,CYP2C9 activ,CYP2C19 inh,CYP2C9 inh,PLAP activator,CYP2C19 act
CCOc1ccc(OCC)c(S(=O)(=O)NCc2ccccn2)c1,0.9,43,14,1.2,0.6
O=C(NC1CCCCNC1=O)c1ccc(Cl)cc1 (stereo not given),0.5,-14,52*,1.1,1.1
CCn1c(NC(=S)Nc2ccccc2)nc2ccccc21,0.8,32,20,1,0.7
CC1CCN(c2[nH]c(=S)c(C#N)c3c2CCCC3)CC1,0.6,23,45,0.8,0.8
C=CCSc1nnc(-c2ccccc2NC(=O)CC)c(=O)[nH]1,0.5,-5,52*,0.9,1.1
O=C1CC(c2ccc(S(=O)(=O)NCCOc3ccccc3)cc2)CN1 (stereo not given),0.7,26,32,0.8,0.7
O=C(C1CC1)N1CCN=C1SCc1ccccc1,0.8,83*,16,1,0.2
COc1ccc(Cl)cc1NC(=O)CSc1nnc(COc2ccccc2)n1C,1.8,55*,-76,1.3,0.5
O=C(NCc1ccc2c(c1)OCO2)c1ccc2c(c1)C(=O)N(Cc1cccnc1)C2=O,0.5,7,51*,0.9,0.9
COc1cccc(NC(=O)c2cccs2)c1,0.7,54*,29,0.8,0.5
CCOC(=O)CSc1ncc(-c2ccccc2)cn1,0.8,24,20,0.9,0.8
C=CCn1c(COc2cccc3ccc(C)nc23)nnc1SCC(=O)OC,1.9,47,-90,1.5,0.5
COC(=O)c1cccc(S(=O)(=O)N(Cc2ccco2)Cc2cc3cc(OC)ccc3[nH]c2=O)c1,0.8,24,23,1.2,0.8
CCOc1ccccc1OCC(=O)NCc1ccco1,1.1,65*,-7,1.4,0.3
O=S(=O)(Nc1ccc(-n2cccc2)cc1)c1ccccc1,0,100*,98*,1.1,0
CCOc1cc(C2C(C#N)=C(N)Oc3n[nH]c(C)c32)ccc1OCCN1CCOCC1 (stereo not given),1,3,0,1.6,1
Cc1noc(C)c1C(=O)NCCc1ccc(Cl)cc1,0.5,91*,54*,0.9,0.1
CS(=O)(=O)N1CCC(C(=O)Nc2ccccc2Sc2ccccc2)CC1,0.8,26,18,0.9,0.7
CCOC(=O)/C(C#N)=c1/s/c(=C2\C=Cc3ccccc3N2CC)c(=O)n1CC,0.6,58*,42,1,0.4
O=C(OCC#CCSc1nnc(-c2cccc3ccccc23)o1)c1cccs1,2*,27,-96,0.8,0.7
CCOC(=O)CSc1nnc(CNC(=O)c2ccc(S(=O)(=O)N3CCCCC3)cc2)n1C,0.9,11,14,1.2,0.9
Cc1cccc(C)c1NC(=S)NC(=O)CCc1ccccc1,0.7,50*,32,0.9,0.5
Cc1ccc(OCC(=O)NCc2ccccn2)c(Br)c1,1,61*,-1,0.9,0.4
